Test results from PubChem BioAssay.
Values without a mark were called inactive. Unless noted, no rule for the calls is given here.

biological target: Homeobox protein Hox-A13 (Mus musculus) (UniProt Q62424); experiment: inhibitors of HoxA13-DNA binding, primary screen, biochemical, fluorescence polarization, labeled oligonucleotide (AID 1185); settings: 15 min, higher = more signal, called active from +8 up or from −8 down
Sequence (Q62424 whole entry, looked up): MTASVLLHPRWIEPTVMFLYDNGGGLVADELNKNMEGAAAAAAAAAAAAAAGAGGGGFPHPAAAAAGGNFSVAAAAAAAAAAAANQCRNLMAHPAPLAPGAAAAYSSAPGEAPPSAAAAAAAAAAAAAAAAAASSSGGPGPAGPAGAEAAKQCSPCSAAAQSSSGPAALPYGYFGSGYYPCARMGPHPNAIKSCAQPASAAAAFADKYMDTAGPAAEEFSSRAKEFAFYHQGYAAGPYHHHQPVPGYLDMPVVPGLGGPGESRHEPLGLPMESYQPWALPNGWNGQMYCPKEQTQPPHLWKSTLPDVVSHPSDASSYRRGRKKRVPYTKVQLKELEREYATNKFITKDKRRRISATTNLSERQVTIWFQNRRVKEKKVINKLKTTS

**Q.** Which z-score does the source give for `C=C(COC)C(=O)CC[C@H](OC(C)=O)c1ccc(CO)o1` here?
**A.** -4.72

**Q.** With `CCCCC=C[C@@H](NC(=O)C(C)(C)C)c1ccccc1` as the compound, how does the z-score read?
**A.** -0.258

**Q.** Which z-score does the source give for `O=C1NC(=O)C2C1C=CC(C(O)C(c1ccccc1)c1ccccc1)N2Nc1ccccn1` (stereo not given) here?
**A.** -5.58

**Q.** With `CCOC(=O)C[C@H]1[C@H](OC(=O)c2ccc(-c3ccccc3)cc2)[C@@H](NC(=O)C2CCCCC2)c2cc(OCCCO)ccc2N1C(=O)Cc1ccc(OC)cc1` as the compound, how does the z-score read?
**A.** -2.2

**Q.** Which z-score does the source give for `C=CCOC(=O)[C@H]1[C@@H]2C(=O)O[C@@H](c3ccccc3)[C@@H](c3ccccc3)N2[C@@H](c2ccc(OCCOC(=O)[C@H]3C[C@H]4C(=O)NCC(=O)N4[C@H]3c3cccc(OCCO)c3)cc2)[C@]12C(=O)Nc1ccc(I)cc12` here?
**A.** 0.871

**Q.** Which z-score does the source give for `CC1CC/C=C\[C@H]2OC34C=CCN(C(C)C)C(=O)[C@H]3N(C(C)CO)C(=O)[C@@H]4C2C(=O)O1` (stereo not given in full) here?
**A.** -5.82

**Q.** With `COCCOC(=O)N1C(=O)[C@@]2(c3cc(C#CCNC(N)=O)ccc31)[C@H](C(N)=O)[C@H]1C(=O)O[C@H](c3ccccc3)[C@H](c3ccccc3)N1[C@@H]2c1ccc(O)cc1` as the compound, how does the z-score read?
**A.** -3.48

**Q.** With `[N-]=[N+]=NCc1ccccc1[C@H]1OC(c2ccc(OCCCO)cc2)=N[C@@]1(Cc1ccccc1N=[N+]=[N-])C(=O)O` as the compound, how does the z-score read?
**A.** -4.41

**Q.** Which z-score does the source give for `COc1cccc(C)c1NC(=O)O[C@H]1[C@H](OC(=O)Nc2ccc3c(c2)OCO3)[C@H](OC(=O)Nc2ccc3c(c2)OCO3)[C@@H](OC)O[C@@H]1CO` here?
**A.** -7.67

**Q.** With `CN(C)CCCC[C@@H]1NC(=O)[C@H]2C[C@@H](C(=O)NCCCCCCNC(=O)CS)[C@@H](c3cccc(OCCO)c3)N2C1=O` as the compound, how does the z-score read?
**A.** -1.91

**Q.** Which z-score does the source give for `CCCC[C@@H](O)C1=C(C)Cn2c(=O)n(-c3ccccc3)c(=O)n2[C@H]1CO` here?
**A.** -0.901

**Q.** Which z-score does the source give for `C=CCN1C(=O)[C@]2(O[C@H](CCO)[C@@H]([Si](C)(C)c3ccc(OC)cc3)[C@@H]2C)c2cc(N3C(=O)c4ccccc4Oc4ccccc43)ccc21` here?
**A.** -4.93

**Q.** Which z-score does the source give for `COC(=O)[C@@]1(Cc2ccc(F)cc2)[C@H]2c3cc(C(=O)N4CCCC4)n(C[C@H](O)CO)c3C[C@H]2CN1C(=O)c1ccccc1` here?
**A.** -5.57

**Q.** For `CN1C(=O)C2C(C1=O)C1C=C(CCCO)C2C(C2CC2)N1C` (stereo not given), which z-score is on record?
**A.** -6.6

**Q.** With `C=CCOC(=O)[C@H]1[C@@H]2C(=O)O[C@@H](c3ccccc3)[C@@H](c3ccccc3)N2[C@@H](c2ccc(OCCOC(=O)[C@@H]3C[C@@H]4C(=O)N[C@@H](Cc5ccccc5)C(=O)N4[C@@H]3c3ccc(O)cc3)cc2)[C@]12C(=O)Nc1ccc(I)cc12` as the compound, how does the z-score read?
**A.** 0.703

**Q.** With `[N-]=[N+]=Nc1ccccc1C[C@@]1(C(=O)NCC(O)CO)N=C(c2ccc(OCCCO)cc2)O[C@@H]1c1ccccc1N=[N+]=[N-]` (stereo not given in full) as the compound, how does the z-score read?
**A.** -2.28

**Q.** With `COc1ccc(CCNC(=O)[C@@]2(C)c3ccccc3C(=O)N(Cc3ccc(OC(F)(F)F)cc3)[C@H]2c2ccc(CO)cc2)cc1` as the compound, how does the z-score read?
**A.** -4.22

**Q.** For `CCOC(=O)C1=CC[C@@H](c2ccccc2)N(S(=O)(=O)c2ccc(C)cc2)[C@@H]1C#N`, which z-score is on record?
**A.** -4.26

**Q.** For `[N-]=[N+]=NCc1ccccc1[C@H]1OC(c2ccc(OCCCO)cc2)=N[C@@]1(Cc1ccccc1N=[N+]=[N-])C(=O)N1CCOCC1`, which z-score is on record?
**A.** -1.45

system: not listed separately; experiment: inhibitors of hydroxyurea-induced Chk1 phosphorylation, primary screen, imaging, HeLa, phospho-Chk1 antibody, percent positive cells (AID 1186); settings: hydroxyurea-induced phospho-Chk1 immunofluorescence imaging, higher = more signal

**Q.** With `COC(=O)[C@@]1(Cc2ccccc2)[C@H]2c3cc(C(=O)N(C)C)n(Cc4nc5ccccc5[nH]4)c3C[C@H]2CN1C(=O)c1ccccc1` as the compound, how does the z-score read?
**A.** -0.283

**Q.** For `CC(C)C(=C=CC[C@H](O)c1cccc(OCCO)c1)C[C@H](O)c1ccccn1`, which z-score is on record?
**A.** -0.428

**Q.** Which z-score does the source give for `COc1ccc(CCNC(=O)[C@@H]2c3ccccc3C(=O)N(C(C)C)[C@H]2c2ccc(CO)cc2)cc1` here?
**A.** -0.182

**Q.** Which z-score does the source give for `COCCOC(=O)N1C(=O)[C@@]2(c3cc(C#CCNC(N)=O)ccc31)[C@H](C(=O)Nc1nc3ccccc3s1)[C@H]1C(=O)O[C@H](c3ccccc3)[C@H](c3ccccc3)N1[C@@H]2c1ccc(O)cc1` here?
**A.** -0.0038

**Q.** For `O=C(c1ccccc1)N1Cc2ccccc2C[C@@]2(N=C(c3ccc(OCCCO)cc3)O[C@H]2c2ccccc2)C1=O`, which z-score is on record?
**A.** -0.0769

**Q.** With `CC(=O)NCCCC[C@@H]1NC(=O)[C@H]2C[C@@H](C(=O)NCCCCCN)[C@@H](c3ccc(O)cc3)N2C1=O` as the compound, how does the z-score read?
**A.** 0.32

**Q.** For `COc1ccc(NN2C(C(O)c3ccc(F)cc3)C=CC3C(=O)N(C4CCCCC4)C(=O)C32)cc1` (stereo not given), which z-score is on record?
**A.** 0.472

**Q.** Which z-score does the source give for `C=C(COC)C(=O)CC[C@@H](OC(=O)c1ccccc1-c1ccccc1C(=O)O)c1ccccc1OCCO` here?
**A.** 0.788

**Q.** For `COc1ccc(C(O)C2C=CC3C(=O)N(C)C(=O)C3N2Nc2ccccc2)cc1` (stereo not given), which z-score is on record?
**A.** 0.158

**Q.** With `C=CCOC(=O)[C@H]1[C@@H]2C(=O)O[C@@H](c3ccccc3)[C@@H](c3ccccc3)N2[C@@H](c2ccc(OCCOC(=O)[C@H]3C[C@H]4C(=O)NCC(=O)N4[C@H]3c3ccc(O)cc3)cc2)[C@]12C(=O)Nc1ccccc12` as the compound, how does the z-score read?
**A.** -0.374

**Q.** Which z-score does the source give for `CN1C2C=C(c3ccc(CO)cc3)C(C3C(=O)N(C(N)=O)C(=O)C32)C1C1CC1` (stereo not given) here?
**A.** 0.258

**Q.** For `C=CCNC(=O)[C@H]1[C@@H]2C(=O)O[C@@H](c3ccccc3)[C@@H](c3ccccc3)N2[C@@H](c2ccc(OCCO)cc2)[C@]12C(=O)Nc1ccc(C#Cc3ccc(OC)cc3)cc12`, which z-score is on record?
**A.** 0.165

**Q.** For `O=C(N1CCOCC1)[C@]1(CCS(=O)(=O)c2ccccc2)N=C(c2ccc(OCCCO)cc2)O[C@@H]1c1ccccc1`, which z-score is on record?
**A.** -0.141

**Q.** With `Cc1c(NC(=O)/C(C#N)=C/C=C/c2ccc([N+](=O)[O-])cc2)c(=O)n(-c2ccccc2)n1C` as the compound, how does the z-score read?
**A.** -0.023

**Q.** With `COC(=O)C(CC#Cc1ccc2c(c1)[C@]1(C(=O)N2)[C@H](c2ccccc2OCCO)N2[C@H](c3ccccc3)[C@H](c3ccccc3)OC(=O)[C@H]2[C@@H]1C(=O)N1CCN(c2ncccn2)CC1)C(=O)OC` as the compound, how does the z-score read?
**A.** 0.0162

**Q.** Which z-score does the source give for `C[C@]1(C(=O)NC2CC2)c2ccccc2C(=O)N(Cc2cc(F)cc(C(F)(F)F)c2)[C@H]1c1ccc(CO)cc1` here?
**A.** 0.361

**Q.** For `[N-]=[N+]=NCc1ccccc1C[C@@]1(C(N)=O)N=C(c2ccc(OCCCO)cc2)O[C@@H]1c1ccccc1N=[N+]=[N-]`, which z-score is on record?
**A.** 0.627

**Q.** For `C=C(COC)C(=O)CC[C@H](OC(C)=O)c1ccc(CO)o1`, which z-score is on record?
**A.** -0.707

**Q.** For `CCCCC=C[C@@H](NC(=O)C(C)(C)C)c1ccccc1`, which z-score is on record?
**A.** 0.579

**Q.** For `O=C1NC(=O)C2C1C=CC(C(O)C(c1ccccc1)c1ccccc1)N2Nc1ccccn1` (stereo not given), which z-score is on record?
**A.** -0.12

**Q.** With `CCOC(=O)C[C@H]1[C@H](OC(=O)c2ccc(-c3ccccc3)cc2)[C@@H](NC(=O)C2CCCCC2)c2cc(OCCCO)ccc2N1C(=O)Cc1ccc(OC)cc1` as the compound, how does the z-score read?
**A.** -0.0566

**Q.** For `C=CCOC(=O)[C@H]1[C@@H]2C(=O)O[C@@H](c3ccccc3)[C@@H](c3ccccc3)N2[C@@H](c2ccc(OCCOC(=O)[C@H]3C[C@H]4C(=O)NCC(=O)N4[C@H]3c3cccc(OCCO)c3)cc2)[C@]12C(=O)Nc1ccc(I)cc12`, which z-score is on record?
**A.** -1.38

**Q.** For `CC1CC/C=C\[C@H]2OC34C=CCN(C(C)C)C(=O)[C@H]3N(C(C)CO)C(=O)[C@@H]4C2C(=O)O1` (stereo not given in full), which z-score is on record?
**A.** -0.829

**Q.** For `COCCOC(=O)N1C(=O)[C@@]2(c3cc(C#CCNC(N)=O)ccc31)[C@H](C(N)=O)[C@H]1C(=O)O[C@H](c3ccccc3)[C@H](c3ccccc3)N1[C@@H]2c1ccc(O)cc1`, which z-score is on record?
**A.** 0.319

**Q.** For `[N-]=[N+]=NCc1ccccc1[C@H]1OC(c2ccc(OCCCO)cc2)=N[C@@]1(Cc1ccccc1N=[N+]=[N-])C(=O)O`, which z-score is on record?
**A.** -0.0666

**Q.** With `COc1cccc(C)c1NC(=O)O[C@H]1[C@H](OC(=O)Nc2ccc3c(c2)OCO3)[C@H](OC(=O)Nc2ccc3c(c2)OCO3)[C@@H](OC)O[C@@H]1CO` as the compound, how does the z-score read?
**A.** -0.698

**Q.** With `CN(C)CCCC[C@@H]1NC(=O)[C@H]2C[C@@H](C(=O)NCCCCCCNC(=O)CS)[C@@H](c3cccc(OCCO)c3)N2C1=O` as the compound, how does the z-score read?
**A.** 0.542

**Q.** With `CCCC[C@@H](O)C1=C(C)Cn2c(=O)n(-c3ccccc3)c(=O)n2[C@H]1CO` as the compound, how does the z-score read?
**A.** -0.522

**Q.** With `C=CCN1C(=O)[C@]2(O[C@H](CCO)[C@@H]([Si](C)(C)c3ccc(OC)cc3)[C@@H]2C)c2cc(N3C(=O)c4ccccc4Oc4ccccc43)ccc21` as the compound, how does the z-score read?
**A.** -1.05

**Q.** Which z-score does the source give for `COC(=O)[C@@]1(Cc2ccc(F)cc2)[C@H]2c3cc(C(=O)N4CCCC4)n(C[C@H](O)CO)c3C[C@H]2CN1C(=O)c1ccccc1` here?
**A.** 0.588

**Q.** With `CN1C(=O)C2C(C1=O)C1C=C(CCCO)C2C(C2CC2)N1C` (stereo not given) as the compound, how does the z-score read?
**A.** -0.0182

**Q.** Which z-score does the source give for `C=CCOC(=O)[C@H]1[C@@H]2C(=O)O[C@@H](c3ccccc3)[C@@H](c3ccccc3)N2[C@@H](c2ccc(OCCOC(=O)[C@@H]3C[C@@H]4C(=O)N[C@@H](Cc5ccccc5)C(=O)N4[C@@H]3c3ccc(O)cc3)cc2)[C@]12C(=O)Nc1ccc(I)cc12` here?
**A.** -0.272

**Q.** Which z-score does the source give for `[N-]=[N+]=Nc1ccccc1C[C@@]1(C(=O)NCC(O)CO)N=C(c2ccc(OCCCO)cc2)O[C@@H]1c1ccccc1N=[N+]=[N-]` (stereo not given in full) here?
**A.** -0.0996

**Q.** With `COc1ccc(CCNC(=O)[C@@]2(C)c3ccccc3C(=O)N(Cc3ccc(OC(F)(F)F)cc3)[C@H]2c2ccc(CO)cc2)cc1` as the compound, how does the z-score read?
**A.** -0.141

**Q.** For `CCOC(=O)C1=CC[C@@H](c2ccccc2)N(S(=O)(=O)c2ccc(C)cc2)[C@@H]1C#N`, which z-score is on record?
**A.** -1.95

**Q.** For `[N-]=[N+]=NCc1ccccc1[C@H]1OC(c2ccc(OCCCO)cc2)=N[C@@]1(Cc1ccccc1N=[N+]=[N-])C(=O)N1CCOCC1`, which z-score is on record?
**A.** -0.332
